Compounds with a hit are over-represented: about 19% of the library has one in this group of screens.
TDP1 inh: qHTS Assay for Inhibitors of Tyrosyl-DNA Phosphodiesterase (TDP1); AID 485290, 2010; Tyrosyl-DNA phosphodiesterase 1 (Homo sapiens), Q9NUW8; Potency, µM (titrated, usually from 130 µM), for the others: top-dose activity change, negative = inhibition, most hits filed as inhibitors; recombinant TDP1, AlphaScreen DNA substrate cleavage; hit rate 0.28% among 350,000; further: potency means the concentration at half of the fitted maximal effect; on the % scale 0 is the no-effect control and ±100 the full control effect; nearly all actives have a fitted effect of over 40% in size
Target sequence (Q9NUW8 whole entry, looked up): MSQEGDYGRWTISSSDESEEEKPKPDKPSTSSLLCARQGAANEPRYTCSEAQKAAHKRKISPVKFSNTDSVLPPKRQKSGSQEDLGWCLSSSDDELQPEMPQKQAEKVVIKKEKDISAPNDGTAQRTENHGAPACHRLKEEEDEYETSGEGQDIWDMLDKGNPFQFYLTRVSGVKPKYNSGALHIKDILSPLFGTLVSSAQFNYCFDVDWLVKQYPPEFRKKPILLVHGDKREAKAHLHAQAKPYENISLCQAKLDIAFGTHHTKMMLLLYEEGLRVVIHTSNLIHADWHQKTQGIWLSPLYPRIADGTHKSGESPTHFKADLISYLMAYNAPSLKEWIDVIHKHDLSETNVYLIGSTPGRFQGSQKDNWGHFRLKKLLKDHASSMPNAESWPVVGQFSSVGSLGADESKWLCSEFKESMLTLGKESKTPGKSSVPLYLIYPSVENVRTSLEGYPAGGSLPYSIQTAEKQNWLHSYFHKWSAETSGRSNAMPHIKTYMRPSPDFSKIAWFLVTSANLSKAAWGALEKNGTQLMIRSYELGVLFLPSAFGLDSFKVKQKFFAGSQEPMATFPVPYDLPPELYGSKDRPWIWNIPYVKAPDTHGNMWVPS
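Tdp1 1 nM final; 15 min RT w/ cpd; substrate 15 nM, 5 min; beads 10 ug/ml, 10 min; AlphaScreen read. Neg ctrl: no enzyme.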
IL1B secr inh: qHTS for Inhibitors of Inflammasome Signaling: IL-1-beta AlphaLISA Primary Screen; hit rate 4.7% among 360,000; THP-1 LPS/ATP IL-1B secretion, AlphaLISA, 16 h; active compounds read low; activity change, % at 57.5 µM; AID 743279, 2014; in the data active means activity change below about -50%; inconclusive means mostly about -30% to -49%; further: on the % scale 0 is the no-effect control and ±100 the full control effect
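Secreted IL-1B measured by AlphaLISA bead assay after 16 h compound exposure of THP-1 cells; compounds (final up to 57.5 uM) added 1 h before LPS (250 ng/mL) and ATP (1.25 mM) stimulation; lower signal means less secretion.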
DT40 TDP1 CPT: qHTS for Inhibitors of human tyrosyl-DNA phosphodiesterase 1 (TDP1): qHTS in cells in presence of CPT | chicken DT40 Tdp1-/-;hTDP1 cells + 20 nM CPT, ATP luminescence, 48 h | Potency, µM (doses to about 46.2 µM), without a hit: top-dose activity change, negative = growth inhibition, actives largely listed as inhibitors | hit rate 12% among 420,000; further: potency means the concentration at half of the fitted maximal effect; on the % scale 0 is the no-effect control and ±100 the full control effect; nearly all actives have a fitted effect of over 55% in size
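Cell growth measured by CellTiter-Glo luminescence after a minimum 48 h, 37 C compound exposure with 20 nM CPT in Tdp1-knockout DT40 cells stably expressing hTDP1, seeded 400/well; qHTS titration format.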
TDP1 cell noCPT: qHTS for Inhibitors of human tyrosyl-DNA phosphodiesterase 1 (TDP1): qHTS in cells in absence of CPT. AID 686978, 2013. hit rate 15% among 420,000. Potency, µM (titrated, usually from 46.2 µM), inactives show top-dose activity change, negative = growth inhibition, hits mostly inhibitors. DT40 Tdp1-/- hTDP1 cells, no CPT, ATP luminescence, 48 h; further: potency means the concentration at half of the fitted maximal effect; on the % scale 0 is the no-effect control and ±100 the full control effect; nearly all actives have a fitted effect of over 55% in size
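Growth kinetics read by CellTiter-Glo luminescence after ≥48 hr at 37 °C. Cells: DT40 Tdp1-/- stably carrying human TDP1, 400 per well, compound exposure in the absence of CPT (DMSO vehicle).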
TGFb SMAD3 inh: qHTS for Inhibitors of TGF-b; hit rate 1.2% among 410,000; HepG2 CAGA-GFP TGF-b/SMAD3 reporter, GFP fluorescence, 18 h; TGF-beta stimulated, 500 pg/mL final; Potency, µM (doses to about 46.1 µM), for inactives: top-dose activity, negative = inhibition, hits mostly inhibitors; further: potency means the concentration at half of the fitted maximal effect; on the % scale 0 is the no-effect control and ±100 the full control effect; nearly all actives have a fitted effect of over 65% in size
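Read-out: total well GFP (ex488/em500-530) summed from mean per-cell fluorescence. Cells: HEPG2 CAGA-GFP, 1% FBS DMEM, 18 h at 37 degrees C with 500 pg/mL final TGF-beta. Unstimulated wells served as the full-inhibition control; stimulated DMSO wells = 0%.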
HepG2 tox: qHTS for Inhibitors of TGF-b: Cytotox Counterscreen; HepG2 CAGA-GFP viability, ATP luminescence, 18 h; hit rate 0.76% among 410,000; AID 588856, 2011; Potency, µM (series often up to 46.1 µM), without a hit: at the top dose activity change, negative = cytotoxicity, most hits filed as cytotoxic; further: potency means the concentration at half of the fitted maximal effect
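CellTiter-Glo luminescence gave cytotoxicity after 18 hours at 37 degrees C. The cells were HepG2 CAGA-GFP in 1% FBS DMEM, stimulated with 500 pg/mL TGF-beta after compound addition. %Activity was normalised to no-cell wells (complete cell-killing) and DMSO (no toxicity), and curves were fitted and classified.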
Starred values were filed as active, the others as inactive; ? = inconclusive; / = no result shown; [ ] = another dose, or the depositor's remark. Unless noted, the call rests on the fitted dose curve; in most records, active means well fitted curve in the direction sought with a large enough effect; inconclusive means small, poorly fitted or top-dose-only effect, or another doubt; inactive means no such curve, though single readings can be large; an effect the other way counts as inactive or inconclusive.

SMILES	TDP1 inh	IL1B secr inh	DT40 TDP1 CPT	TDP1 cell noCPT	TGFb SMAD3 inh	HepG2 tox
Cc1cccc(CC(=O)NC2CC(=O)N(c3cccc(F)c3)C2)c1 (stereo not given)	0%	/	1%	-28%	-13%	2%
CCCN1CCN(C(=O)Cn2c(-c3cccs3)cc3cc(F)ccc32)CC1	9%	/	12µM*	-70%	?	-2%
BrC(/C=C\c1ccccc1)=N/Nc1nc(N2CCOCC2)nc(N2CCOCC2)n1	-5%	-6	7.3µM*	10µM*	?	-51%
CCOc1ccc(CN2C(=O)c3ccccc3Sc3ccc(C(=O)NCc4ccc5c(c4)OCO5)cc32)cc1	5%	/	10%	-13%	9%	1%
COc1cc(O)ccc1C1CC(=O)Nc2c1c(=O)nc(SCc1ccccc1C)n2C (stereo not given)	4%	/	-19%	-13%	3%	-26%
OC(c1ccccc1)(c1nc(-c2cccc3cccnc23)cs1)C(F)(F)F (stereo not given)	/	-11	23µM*	?	?	-105%
COc1ccc(N2CCN(c3cc(C)c4cccc(C)c4n3)CC2)cc1	6%	5	?	-25%	45%	55%
CCOc1ccc(NC(=S)N2CCC(NC(=O)c3ccco3)CC2)cc1	0%	16	-1%	-4%	-4%	-3%
CCCCNC(=O)c1ccc2c(c1)ncn2-c1cc(OC)ccc1OC	8%	/	?	?	-7%	-10%
COc1ccccc1CNC(=O)CN1C(=O)COc2ccc(S(=O)(=O)Nc3ccccc3)cc21	11%	/	-6%	?	?	-38%
CN(C)S(=O)(=O)c1cccc(NC(=O)c2ccc(COc3ccccc3)cc2)c1	/	-73*	18µM*	6.5µM*	-21%	-33%
Cc1cc(=O)c2c(C)nn(-c3ccccc3)c2[nH]1	-4%	9	12%	-13%	-6%	5.6µM*
Cc1ccccc1Cn1c2ccccc2c2cnn(CC(=O)NCc3cccc(Cl)c3)c(=O)c21	0%	/	15µM*	-103%	5%	1%
O=C(Cc1ccc(Oc2ccccc2)cc1)NO	/	/	?	?	-6%	-21%
COCCNc1nc2c(c(=O)n(C)c(=O)n2C)n1Cc1c(F)cccc1Cl	/	/	1.8µM*	2.6µM*	?	-16%
COC(=O)c1ccccc1NS(=O)(=O)c1cc2c3c(c1)CC(=O)N3CCC2	3%	/	-27%	-25%	?	3%
COc1ccc(Cn2c(=O)[nH]c3cc(C(=O)Nc4ccc(N5CCN(C)CC5)cc4)ccc32)cc1	-3%	-59*	?	?	?	-30%
COc1ccc(Nc2cc(C(=O)NCCCN3CCN(C)CC3)c3ccccc3n2)cc1	5%	-17	?	-28%	-2%	-34%
CN(/N=C/c1ccc(O)cc1O)c1ncc(C(F)(F)F)cc1Cl	5%	-23	?	?	?	13µM*
CCn1ccc2cc(S(=O)(=O)N3CCCN(C(=O)Nc4cc(Cl)ccc4C)CC3)ccc21	7%	/	/	/	?	-19%
COc1cccc(NC(=O)c2nc(SC)ncc2Cl)c1	4%	28	?	?	-1%	-11%
O=C(NC1CCCCC1)c1ccc(-c2ccccc2[N+](=O)[O-])o1	7%	6	-17%	-27%	?	-21%
COc1ccccc1Nc1nc(C)nc(N)c1S(=O)(=O)c1ccccc1	-1%	/	/	/	5%	6%
Cc1csc(Sc2nc3c(c(=O)[nH]c(=O)n3C)n2Cc2ccccc2Cl)n1	0%	-27	?	?	3%	3%
COc1ccc(/C=N/NC(=O)c2cc(-c3ccccc3)nc3ccccc23)c(C(=O)O)c1OC	/	1	-16%	-23%	1%	-4%
SMILES	TDP1 inh	IL1B secr inh	DT40 TDP1 CPT	TDP1 cell noCPT	TGFb SMAD3 inh	HepG2 tox
Cc1cccc(N(C)C(=O)CCNS(=O)(=O)c2ccc3c(c2)CCN3C(=O)C2CC2)c1	9%	/	16µM*	21µM*	-4%	-19%
COc1ccc(C(=O)C2CCCN(Cc3cc(C)c(O)c(C)c3)C2)c(OC)c1 (stereo not given)	/	?	?	21µM*	?	0%
Cc1nc(-n2nc(C)c(Cc3ccc4c(c3)OCO4)c2C)sc1C(=O)Nc1ccc(Cl)cc1	-5%	/	-19%	-29%	14%	-13%
CCCCCN(C(=O)CCC(=O)OCc1ccc(Cl)cc1Cl)c1c(N)n(CCCC)c(=O)[nH]c1=O	/	-66*	?	?	?	-2%
CCC(C)n1c(=N)c(C(=O)NC2CCCCC2)cc2c(=O)n3ccccc3nc21 (stereo not given)	/	/	?	16µM*	-3%	1%
Cc1ccc(NS(=O)(=O)c2ccc(C)c(NC(=O)c3ccc(S(=O)(=O)N4CCCCCC4)cc3)c2)c(C)c1	/	8	18µM*	10µM*	1%	-5%
O=C(NC1CCCC1)C(c1ccncc1)N(Cc1ccco1)C(=O)c1ccc(-c2ccccc2)[nH]1 (stereo not given)	3%	-105*	23µM*	16µM*	?	-3%
CCOC(=O)N1CCN(C(=O)CCSc2ccc(C)cc2)CC1	5%	-5	23µM*	23µM*	55%	13%
O=C(NC(=S)N1CCc2ccccc21)c1ccccc1Br	0%	15	18µM*	21µM*	9%	-24%
S=C(NCCc1ccccc1)Nc1ccc(N2CCCCC2)cc1	/	105	?	?	?	-29%
COc1ccc(S(=O)(=O)N2CCN(Cc3cccc(Cl)c3)CC2)cc1	5%	-14	?	?	?	-15%
CC1(C)Cc2nc3sc4c(NCCO)ncnc4c3cc2CS1	5%	-3	?	21µM*	?	-60%
Cc1cc(S(=O)(=O)N2CCCCC2CCNC(=O)C(=O)NCC2CCCO2)ccc1F (stereo not given)	-3%	-3	-6%	?	2%	-3%
Cc1noc(C)c1CC(=O)N1CCOc2c(cc(-c3nc4ccccc4s3)cc2OC2CCOC2)C1 (stereo not given)	/	/	12%[9.04 µM]	-9%	/	/
COc1cc(C(=O)Oc2cccc(Nc3ncnc4ccccc34)c2)cc(OC)c1OC	7%	-95*	23µM*	16µM*	?	-23%
CCCn1nc(C(=O)Nc2nc(-c3ccccn3)cs2)c2ccccc2c1=O	3%	124	7.3µM*	2.3µM*	?	-48%
O=c1c2c(nc3cc(-c4ccccc4)[nH]n13)CCC2	5%	19	5%	-5%	24%	5%
